Data taken from PubChem BioAssay (NCI).
This is part of a sample that, as a whole, favours compounds with a hit. Of some 83,000 tested, about 20% had one in any assay.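 Note: values are percent growth. 100 is the growth of untreated cells, values between 100 and 0 indicate rising inhibition; between -100 and 0 indicates cell death.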 Values without a mark were called inactive. The source made the active and inactive calls. Rule for the calls: active = growth percent below 10; inactive = the rest.

Tests used:
Experiment in all cases: NCI-60 one-dose screen, 48 h (100 = growth as untreated, 0 = no growth, -100 = all killed)
SK-MEL-2 melanoma = conditions: 10 µM unless noted
EKVX NSCLC = conditions: 10 µM
SN12C renal = conditions: 10 µM unless noted
UO-31 renal = conditions: 10 µM unless noted
TK-10 renal = conditions: 10 µM unless noted
ACHN renal = conditions: 10 µM unless noted
CAKI-1 renal = conditions: 10 µM unless noted
CCRF-CEM leukemia = conditions: 10 µM
MOLT-4 leukemia = conditions: 10 µM unless noted
RPMI-8226 leukemia = conditions: 10 µM unless noted
OVCAR-8 ovarian = conditions: 10 µM unless noted
OVCAR-5 ovarian = conditions: 10 µM unless noted
OVCAR-4 ovarian = conditions: 10 µM unless noted
SK-OV-3 ovarian = conditions: 10 µM unless noted
IGROV1 ovarian = conditions: 10 µM unless noted
OVCAR-3 ovarian = conditions: 10 µM unless noted
NCI/ADR-RES ovarian = conditions: 10 µM unless noted
SR leukemia = conditions: 10 µM unless noted
HS 578T breast = conditions: 10 µM unless noted
A498 renal = conditions: 10 µM unless noted

| SMILES | growth (SK-MEL-2 melanoma) | growth (EKVX NSCLC) | growth (SN12C renal) | growth (UO-31 renal) | growth (TK-10 renal) | growth (ACHN renal) | growth (CAKI-1 renal) | growth (CCRF-CEM leukemia) | growth (MOLT-4 leukemia) | growth (RPMI-8226 leukemia) | growth (OVCAR-8 ovarian) | growth (OVCAR-5 ovarian) | growth (OVCAR-4 ovarian) | growth (SK-OV-3 ovarian) | growth (IGROV1 ovarian) | growth (OVCAR-3 ovarian) | growth (NCI/ADR-RES ovarian) | growth (SR leukemia) | growth (HS 578T breast) | growth (A498 renal) |
| --- | --- | --- | --- | --- | --- | --- | --- | --- | --- | --- | --- | --- | --- | --- | --- | --- | --- | --- | --- | --- |
| CN1C(=O)C(=Cc2coc3ccc(Br)cc3c2=O)C(=O)N(C)C1=O | 111% | 109% | 90.3% | 77.3% | 108% | 96.8% | 101% | 116% | 126% | 108% | 98.5% | 114% | 118% | 96.3% | 101% | 105% | 97.9% | – | – | – |
| C=C1CCC2C3(C)COC(c4ccccc4)OC3CCC2(C)C1C/C=C1/C(=O)OCC1O (stereo unspecified) | 66.7% | 104% | 66.7% | 42.9% | 105% | 86.7% | 133% | – | – | – | – | 117% | 66.6% | – | 59.2% | – | 51.5% | – | – | – |
| O=C(C(=O)N1CCOCC1)c1ccc(O[C@H]2O[C@H](CO)[C@@H](O)[C@H](O)[C@@H]2O)cc1 | 107% | 116% | 101% | 91.5% | 103% | 95% | 100% | 109% | 103% | 96.8% | 109% | 98.6% | 105% | 106% | 106% | 121% | 105% | 94.6% | 183% | – |
| N#CCCCCCCCCCCC#N | 108% | 97% | 105% | 92.9% | 92.4% | 107% | 95.2% | 97.5% | 105% | 94.9% | 100% | 99.6% | – | 109% | 124% | 125% | 98.3% | 118% | – | – |
| NCCCOc1cc(Cl)ccc1NC(=O)c1cc2ccccc2cc1OCCCN | -93.9% (active) | -16.1% (active) | 19.7% | 25% | -97.4% (active) | -79% (active) | 59% | – | -52.3% (active) | -43.9% (active) | -73.3% (active) | -72.3% (active) | -70.6% (active) | -42.4% (active) | -43.5% (active) | -86.9% (active) | 57.2% | -38.9% (active) | -56.4% (active) | 2.33% (active) |
| C[C@]12C=CC(=O)C=C1[C@@H](F)C[C@@H]1[C@@H]2[C@@H](O)C[C@@]2(C)[C@H]1CC[C@]2(O)C(=O)CO | 107% | 83% | 69.8% | 79.3% | 107% | 99.4% | 88.6% | 46.5% | 108% | 72.7% | 83.9% | 77.2% | 106% | 71.3% | – | 96.3% | 91.5% | 106% | – | – |
| CCOC(=O)C1=NN(c2ccccc2)C2=NC(=O)/C(=C\c3cn(-c4ccccc4)nc3-c3cc4ccccc4o3)C(=O)N12 | 99.3% | 90.2% | 94.3% | 68.5% | 161% | 94.8% | – | 95.8% | 96.3% | 83% | 100% | 106% | 103% | 97.6% | 89.1% | 103% | 106% | 98% | 97.9% | 112% |
| C=CCN(C)C | 113% | 92% | 94.7% | 93.3% | 119% | 105% | 92.5% | – | – | 117% | 106% | 109% | 115% | 115% | 104% | 118% | 106% | – | 98.1% | 91.1% |
| COc1ccc(CN2C(=O)/C(=C\C(=O)c3ccc(OCCN4CCCCC4)cc3)c3ccccc32)cc1 | 97.4% | 87.6% | 26.3% | 39.3% | 113% | 48.7% | – | 8.94% (active) | 3.78% (active) | -11.6% (active) | 80.8% | 76.3% | 45.4% | 107% | 68.7% | 44.3% | 83.3% | -22.2% (active) | 81.3% | 88.4% |
| COc1ccc(/C(=C(\c2ccccc2)[N+](=O)[O-])c2ccc(OCCN3CCCC3)cc2)cc1 | 79.4% | 96.9% | 83.4% | 28.1% | 80.4% | 75.4% | 76.9% | 67.6% | 71.9% | 37% | 92.6% | 75.3% | 81.8% | 99% | – | 100% | 84.3% | 21.8% | – | – |
| COc1cc([C@@H]2c3cc4c(cc3[C@H](O)[C@H]3COC[C@@H]23)OCO4)cc(OC)c1OC | 89.3% | 109% | 90.5% | 53.9% | 94.4% | 78.2% | 62.3% | – | 76.6% | – | 98.9% | 101% | 85.8% | 98.3% | 71.1% | 56.8% | 64.9% | 25.9% | – | – |
| CC(=O)c1nn(-c2ccc(C)cc2)cc1C(=O)c1cc2c(ccc3ccccc32)oc1=O | 99.7% | 82.3% | 94.3% | 65.2% | 144% | 88.1% | – | 98.4% | 102% | 93.5% | 101% | 102% | 87.3% | 80.4% | 88% | 98.4% | 101% | 84% | 96.7% | 124% |
| COc1ccc(C(=O)CN2C(=O)NC(c3ccccc3)(c3ccccc3)C2=O)cc1 | 99.6% | 98.9% | 101% | 71.2% | 117% | 104% | 93.6% | 94.8% | – | – | 95.2% | 98.7% | 99.8% | 102% | 115% | 107% | 102% | – | 89.3% | 70.5% |
| COc1ccccc1CNCCCN1C(=O)c2ccc3c4c(ccc(c24)C1=O)C(=O)N(CCCNCc1ccccc1OC)C3=O | -80.5% (active) | -63.6% (active) | -78.2% (active) | -84% (active) | -77.9% (active) | -46.8% (active) | -29.1% (active) | -12.7% (active) | -37% (active) | -31.8% (active) | -47.1% (active) | -27.4% (active) | -96.5% (active) | 0% (active) | -58.2% (active) | -59.9% (active) | -2.55% (active) | -45.7% (active) | – | – |
| COc1ccc(/C=C(/C(=O)N2CCCCC2)c2cc(OC)c(OC)c(OC)c2)cc1 | 28.5% | 42.5% | 39.2% | 48.2% | 77.3% | 49% | – | 14.1% | 30.9% | 15.7% | 34.4% | 35.1% | 56.8% | 27.6% | 42% | -19.2% (active) | 6.26% (active) | 13.6% | 20.9% | -2.33% (active) |
| OC(c1ccccc1)(c1ccccc1)C(F)(F)F | 97.7% | 102% | 94.9% | 98.1% | 95.7% | 94.8% | 97.8% | 84.7% | 102% | – | 112% | 93.9% | 122% | 103% | 115% | – | 106% | 85.3% | – | – |
| CC1(c2ccc(Br)cc2)NC(=O)NC1=O (stereo unspecified) | 122% | 109% | 100% | 94.9% | 106% | 104% | 97.8% | – | – | 113% | 97.9% | 104% | 104% | 103% | 102% | 104% | 103% | – | 101% | 99.5% |
| Nc1cc2c(cc1Br)[nH]c(=O)c1ccccc12 | 40.2% | 49.5% | 39.8% | 48.1% | 44% | 22.5% | 52.9% | 47.1% | 20.9% | – | 39.9% | 94% | 24.8% | 62.4% | 19% | 2.99% (active) | 63% | – | 73.3% | 56% |
| N#CC1=C(N2CCOCC2)NC2c3ccccc3Sc3ccccc3N2C1=N (stereo unspecified) | 108% | 92.8% | 103% | 72.9% | 96.9% | 91.5% | 94% | 82.7% | 120% | 106% | 98.7% | 109% | 109% | 81.7% | 79.1% | 103% | 89.9% | 119% | – | – |
| Oc1ccc2ccccc2c1/C=N\Nc1ccccn1 | 19.3% | -6.82% (active) | 22.4% | -24.7% (active) | 58.3% | 6.56% (active) | -26.4% (active) | 8.91% (active) | 5.28% (active) | 25.2% | 14.5% | 65.3% | 8.67% (active) | 19.8% | -4.78% (active) | 5.04% (active) | 0.917% (active) | 8.32% (active) | – | – |
| CCCCCCCCCc1cc[n+](CC(=O)c2ccc([N+](=O)[O-])cc2)cc1 | -73.9% (active) | 11.1% | -2.2% (active) | 35% | 48.4% | 48.1% | 74.9% | – | 1.62% (active) | -25.8% (active) | 11.7% | 18.9% | 19.8% | 50% | 26.6% | 3.13% (active) | 66.3% | -14.3% (active) | – | – |
| CC(=O)/C(=C\c1c(-c2ccccc2)[nH]c2ccccc12)S(=O)(=O)c1ccccc1 | -27.9% (active) | 27.9% | 5.37% (active) | 14% | 10.2% | 28.2% | – | – | -35.5% (active) | – | 12.4% | 1.33% (active) | 17.7% | 19.3% | -5.76% (active) | -36.6% (active) | -5.66% (active) | -35.9% (active) | 8.54% (active) | 41.4% |
| Cc1cc2c(-c3nc4ccccc4[nH]3)c(O)c(O)cc2c(O)c1-c1c(C)cc2c(-c3nc4ccccc4[nH]3)c(O)c(O)cc2c1O | 7.6% (active) | 8.33% (active) | 9.17% (active) | -30.6% (active) | -6.24% (active) | 1.78% (active) | – | 3.98% (active) | 2.22% (active) | 9.72% (active) | -6.85% (active) | 26.2% | 6.83% (active) | -35.6% (active) | 12.7% | 20.6% | -12.6% (active) | 6% (active) | 4.85% (active) | -3.57% (active) |
